Bioassay records: PubChem, National Center for Advancing Translational Sciences (NCATS)
D1 antagonist: blocks dopamine activation of the human D1 receptor; 3.2% of 360,000 active; P21728; HEK293 TREx D1 cells, calcium flux, dopamine EC80; stronger effect = lower value; AID 504652; activity change, negative = inhibition, % at 10 µM; in the data active = activity change below about -30%; also: % is scaled to controls: 0 for no effect and ±100 for the full control effect
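After overnight tetracycline induction at 30 C, force-coupled D1 HEK293 cells took up a no-wash calcium dye at room temperature. Compounds were added and monitored 180 s, and the response to EC80 dopamine was then recorded.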
D3 ag: activates the human D3 dopamine receptor; 0.58% of 410,000 active; P35462; D3R DiscoveRx beta-arrestin cells, luminescence, 90 min; max activation, %; in the data active = max activation above about 30%; also: 0% is about no effect
Target sequence (P35462 whole entry, looked up): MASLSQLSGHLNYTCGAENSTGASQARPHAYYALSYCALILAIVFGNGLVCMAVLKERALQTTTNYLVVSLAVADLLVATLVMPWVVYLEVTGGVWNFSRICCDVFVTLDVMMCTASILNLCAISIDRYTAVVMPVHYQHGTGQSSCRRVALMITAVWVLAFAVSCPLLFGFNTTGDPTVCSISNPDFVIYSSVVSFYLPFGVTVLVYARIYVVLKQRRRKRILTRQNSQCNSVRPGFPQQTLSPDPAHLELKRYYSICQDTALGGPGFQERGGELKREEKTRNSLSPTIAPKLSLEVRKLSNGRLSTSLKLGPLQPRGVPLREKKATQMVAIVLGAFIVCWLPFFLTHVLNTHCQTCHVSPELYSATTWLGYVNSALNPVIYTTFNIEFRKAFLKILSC
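Agonist-mode cell screen: cells plated at 1500/well and incubated overnight at 37 °C, then exposed to library compounds for 90 min at 37 °C. Detection reagent was added for 30–60 min at room temperature, and luminescence was read.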
D3 antag: blocks the human D3 dopamine receptor | D3R cells, DiscoveRx beta-arrestin luminescence, antagonist mode; stronger effect = lower value | max response, negative = inhibition, % | 2.5% of 360,000 active; in the data active = max response below about -50%; inconclusive = no clear call, values can overlap the other calls; also: % is scaled to controls: 0 for no effect and ±100 for the full control effect
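Cells plated overnight at 1500 cells/well, then exposed to library compounds with dopamine controls for 90 minutes at 37 degrees C. DiscoveRx reagent added for 30–60 minutes at room temperature; luminescence read, quantitative HTS format.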
D1 PAM: enhances dopamine response at the human D1 receptor | P21728 | HEK293 TREx D1 cells, calcium flux, dopamine EC20 potentiation | potentiation, % at 10 µM | 0.036% of 360,000 active; in the data active = potentiation above about 30%; also: 0% is about no effect
D1 ag: human D1 receptor agonism. activation, % at 2 µM. P21728. 1% of 360,000 active. AID 504660. HEK293 T-REx D1 cells, calcium flux, agonist mode; in the data active = activation above about 30%; also: 0% is about no effect
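Inducible HEK293 T-REx D1 cells, force-coupled to calcium signalling, were plated at 4000 cells/well with tetracycline and held overnight at 30 C. After no-wash calcium dye loading, compound-evoked calcium rise over 180 s flagged agonists.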
Starred values were filed as active, the others as inactive; ? = inconclusive; nt = no result shown. Compounds with a hit are over-represented: about 6% of the library has one in this group of screens.

SMILES | D1 antagonist | D3 ag | D3 antag | D1 PAM | D1 ag
CCN(CC)C(=O)c1c(NC(=O)c2ccccc2F)sc2c1CCC(C(C)(C)C)C2 (configuration not stated) | 20 | 17 | nt | 1 | 0
CCOC(=O)c1cnc(-n2nc(C)cc2C)nc1NC1CCCC1 | 5 | -8 | -29 | -2 | 48*
Cn1nnnc1Sc1ncnc2scc(-c3ccccc3S(C)(=O)=O)c12 | -15 | nt | nt | 6 | 1
NS(=O)(=O)c1ccc(N=Nc2c(-c3ccccc3)[nH]n(-c3nc(-c4ccccc4)cs3)c2=O)cc1 | -4 | -32 | -66* | -8 | 1
CCOc1ccc(NS(=O)(=O)c2ccc(C(=O)NCc3ccncc3)cc2)cc1 | 5 | 5 | 7 | -10 | 12
COc1ccc(CC(=O)NCC2COc3ccccc3O2)cc1 (configuration not stated) | -6 | 2 | 0 | 7 | 1
O=C(Nc1ccc(C(=O)OCc2cc(=O)n3nc(C4CC4)sc3n2)cc1)c1cccc(F)c1 | 3 | -9 | nt | 0 | 6
C#Cc1ccc(C(=O)NCc2ccc(N3CCCC3=O)cc2)cc1 | -32* | 0 | 16 | -8 | 6
COc1ccc(-c2nonc2NC(=O)c2ccco2)cc1OC | -37* | -2 | 8 | 3 | 1
CC1(C(=O)Nc2ccc(Cl)c(Cl)c2)CCN1Cc1ccccc1OC(F)F (configuration not stated) | nt | 5 | 92 | nt | nt
Cc1cccc(Nc2cc(=O)n(C)c(=O)n2C)c1 | nt | -3 | 9 | nt | nt
Cc1nc2ccc(C(=O)NCCCn3ccnc3)cn2c1N(C)C(=O)CCc1ccccc1 | nt | 6 | 7 | nt | nt
CC(=O)c1ccc(NC(=O)CN2CCN(S(=O)(=O)c3ccc4ccccc4c3)CC2)cc1 | -35* | -3 | 0 | nt | 35*
Cc1cc(C)cc(NCc2cc3c(cc2[N+](=O)[O-])OCO3)c1 | -33* | -18 | -28 | -2 | 3
Cc1ccc(OCCOCCN2CCCCC2)c([N+](=O)[O-])c1 | 0 | -11 | -17 | -4 | 4
Cc1ccc(S(=O)(=O)N(Cc2cccc(C(F)(F)F)c2)C(=O)N2CCN(C)CC2)cc1 | -7 | -5 | 7 | -4 | 2
CC(C)CC(C(=O)NCC1CCCO1)N(C(=O)Cn1nnc(-c2ccc(F)cc2)n1)c1ccccc1F (configuration not stated) | 3 | 0 | 36 | -4 | 0
COCCNC(=O)/C(C#N)=C/c1c(N2CCN(c3cccc(Cl)c3)CC2)nc2c(C)cccn2c1=O | 12 | -15 | -5 | -8 | 5
CCc1cc2c(=O)c(-c3cnn(-c4ccccc4)c3)coc2c(CN2CCOCC2)c1O | 8 | 0 | 5 | 7 | 1
Cc1ccc(OCCCN2CCC(C(O)(c3ccccc3)c3ccccc3)CC2)cc1 | nt | -12 | -10 | nt | nt
CCN(CC)c1ccc2nc3ccc(N)cc3[n+](-c3ccccc3)c2c1 | 4 | -10 | -56* | -4 | 2
Cc1cc(C)n2nc(SCN3C(=O)c4ccccc4C3=O)nc2n1 | -33* | -4 | 8 | 0 | 1
FC(F)(F)c1cc(-c2cccc(Br)c2)nc2ncnn12 | 5 | -3 | nt | -5 | 2
CC1CCN(CC(O)CN2c3ccccc3Sc3ccccc32)CC1 (configuration not stated) | -89* | 1 | -103* | -9 | 33*
Cc1cc(C)nc(/N=C(\N)Nc2cccc([N+](=O)[O-])c2)n1 | -7 | 2 | -2 | -5 | 34*
SMILES | D1 antagonist | D3 ag | D3 antag | D1 PAM | D1 ag
Cc1nn(-c2ccccc2)c2sc(C(=O)NCCN3CCOCC3)cc12 | 4 | 3 | -71* | -4 | 3
O=C1C(=O)N(Cc2cccnc2)C(c2cccc(F)c2)/C1=C(/O)c1ccc2c(c1)OCO2 (configuration not stated) | -62* | -5 | -5 | -10 | 2
Cc1ccc(C)c(NC(=O)c2nnn(Cc3ccc(F)cc3Cl)c2N)c1 | -32* | -8 | nt | -3 | 79*
Cc1cccc(-c2nc(NCCCN3CCOCC3)c3ccccc3n2)c1 | -7 | -7 | 4 | 3 | 50*
CC(C)CCN1C(=O)c2ccccc2C1c1nnnn1C(C)C (configuration not stated) | nt | -10 | 0 | nt | nt
CCOC(=O)CN(C(=O)CSc1nnc(CNc2ccc(F)cc2)n1C)c1ccccc1 | 9 | -6 | -24 | -1 | 0
